Results from PubChem BioAssay AID504474 (National Center for Advancing Translational Sciences (NCATS), 2011).
The source made the active and inactive calls.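 Rule for the calls: active = clear inhibition of the enzyme's cutting of labeled DNA at one or more tested doses; inactive = response stays at baseline.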

target: Tyrosyl-DNA phosphodiesterase 1 (Homo sapiens) (UniProt Q9NUW8); assay: Gel-Based Assay for Inhibitors of Tyrosyl-DNA Phosphodiesterase (TDP1): Hit Validation; settings: Recombinant TDP1, 32P-DNA substrate cleavage, gel densitometry
Description: Assay Overview: Human tyrosyl-DNA phosphodiesterase I (Tdp1) is a rational anticancer target because this enzyme is involved in the repair of DNA lesions created by the trapping of human DNA topoisomerase I (Top1) following treatment by anticancer agents such as camptothecins. Recombinant Tdp1 was expressed and purified from E. coli in the laboratory (Anthony et al, Nucleic Acids Research, 2007, Vol. 35, 4474-4484). See below for assay protocol. This is assay was used to validate select hits from the related primary AlphaScreen assay (AID: 485290) NIH Molecular Libraries Probe Production Network [MLPCN] NIH Chemical Genomics Center [NCGC] Assay Provider: Yves Pommier and Christophe Marchand, National Cancer Institute
5'-32P-labeled DNA substrate (1 nmol/L; N14Y; 5'-[…]-pY-3') was incubated with 0.2 nmol/L recombinant Tdp1 in the absence or presence of inhibitor for 15 min at room temperature in an assay buffer containing 1X PBS, pH 7.4, 80 mmol/L KCl and 0.01% Tween-20. Reactions were terminated by the addition of 1 volume of gel loading buffer [99.5% (v/v) formamide, 5 mmol/L EDTA, 0.01% (w/v) xylene cyanol, and 0.01% (w/v) bromophenol blue]. Samples were subjected to a 16% denaturing PAGE and gels were exposed after drying to a PhosphorImager screen (GE Healthcare). […]

Sequence of Tyrosyl-DNA phosphodiesterase 1 (Homo sapiens) (Q9NUW8 whole entry, looked up): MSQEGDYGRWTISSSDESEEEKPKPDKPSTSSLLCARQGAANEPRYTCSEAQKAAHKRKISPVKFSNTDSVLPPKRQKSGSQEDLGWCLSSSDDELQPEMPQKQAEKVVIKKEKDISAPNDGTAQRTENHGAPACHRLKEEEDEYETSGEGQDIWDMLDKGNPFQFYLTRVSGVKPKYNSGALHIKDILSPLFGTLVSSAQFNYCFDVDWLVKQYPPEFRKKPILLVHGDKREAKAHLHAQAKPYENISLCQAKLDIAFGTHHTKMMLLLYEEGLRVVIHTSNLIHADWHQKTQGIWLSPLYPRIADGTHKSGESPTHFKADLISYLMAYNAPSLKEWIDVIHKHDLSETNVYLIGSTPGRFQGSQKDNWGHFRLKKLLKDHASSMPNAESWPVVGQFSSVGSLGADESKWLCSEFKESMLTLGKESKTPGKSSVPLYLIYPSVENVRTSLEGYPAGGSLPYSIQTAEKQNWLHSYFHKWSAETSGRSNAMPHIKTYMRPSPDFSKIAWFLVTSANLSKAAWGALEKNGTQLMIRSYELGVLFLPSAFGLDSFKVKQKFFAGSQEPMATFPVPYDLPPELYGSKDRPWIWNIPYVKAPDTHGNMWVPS

Row | SMILES | Potency | outcome
1 | O=c1c2ccccc2nc2sc(Nc3cccc(Cl)c3)nn12 | 7.4 µM (active) | –
2 | O=c1c2ccccc2nc2sc(Nc3ccc(F)cc3)nn12 | – | inactive
